Results filed as inconclusive are left out. Entries that show only a call come without a potency. Active and inactive are the calls of the source. Unless noted, the call rests on the fitted dose curve.
Potency means the concentration at half of the fitted maximal effect.

The first experiment is described as follows: qHTS assay to identify small molecule agonists of the NFkB signaling pathway - cell viability counter screen (AID 1159515). Further: nearly all actives have a fitted effect of over 55% in size. The note with it: NFkB-bla ME-180 viability, CellTiter-Glo luminescence, 5 h; series mostly up to 61 µM. The method, boiled down:
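NFkB-bla ME-180 cells, 2,000/well, plated overnight at 37 C; compound added for 5 hr at 37 C. Viability read in the same wells as the bla reporter, by CellTiter-Glo luminescence after 30 min at room temperature.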
With `Oc1c(Br)c(Br)c(Br)c(Br)c1Br`, the Potency result was “inactive”. The same measure, in the same setting: then `Oc1ccc(C(=C(Cl)Cl)c2ccc(O)cc2)cc1`, with “inactive”; and `CC1CCC(C(C)C)C(OC(=O)c2ccccc2N)C1` (stereo not drawn), with 34.2 µM (active); and `CN(C)c1ccc(N=Nc2ccccc2)cc1`, with “inactive”.

With `CCCCCCCCCCCCCN1CC(C)OC(C)C1` (stereo not drawn), the Potency result is “inactive”. The same measure, in the same setting: next, `CCc1nn(C)c(C(=O)NCc2ccc(C(C)(C)C)cc2)c1Cl`: 54.9 µM (active); `CC(C)CC(C)(c1ccc(O)cc1)c1ccc(O)cc1`: 49.1 µM (active). Turning to `O=c1c(C2CC(c3ccc(-c4ccc(Br)cc4)cc3)Cc3ccccc32)c(O)sc2ccccc12` (stereo not drawn), the Potency entry was “inactive”. For `CCOP(=O)(NC(C)C)Oc1ccc(SC)c(C)c1` (stereo not drawn), the Potency entry was “inactive”.

For the compound `CCOCn1c(-c2ccc(Cl)cc2)c(C#N)c(Br)c1C(F)(F)F`, the Potency entry was “inactive”. On the same count and under the same terms, then `C[C@H]1O[C@@H](O[C@H]2[C@@H](O)C[C@H](O[C@H]3[C@@H](O)C[C@H](O[C@H]4CC[C@@]5(C)[C@H](CC[C@@H]6[C@@H]5CC[C@]5(C)[C@@H](C7=CC(=O)OC7)CC[C@]65O)C4)O[C@@H]3C)O[C@@H]2C)C[C@H](O)[C@@H]1O`, with 0.124 µM (active); and `O=c1ssc(Cl)c1Cl`, with 27.5 µM (active); and `CCCSP(=O)(OCC)SCCC`, with “inactive”. On to `CC(C)C1CCC(Cc2ccc(Cl)cc2)C1(O)Cn1cncn1` (stereo not drawn), for which the Potency is 54.4 µM (active).

On to `O=[N+]([O-])O.O=[N+]([O-])O.[Cd]`, for which the Potency result was “inactive”. `N#CC(Cl)Cl`: the Potency entry is “inactive”. In the case of `N#CSCSC#N`, the Potency is 25.1 µM (active). Still for that read-out and setting: then `CC[C@H](C)[C@H]1O[C@]2(C=C[C@@H]1C)C[C@@H]1C[C@@H](C/C=C(\C)[C@@H](O[C@H]3C[C@H](OC)[C@@H](O[C@H]4C[C@H](OC)[C@@H](O)[C@H](C)O4)[C@H](C)O3)[C@@H](C)/C=C/C=C3\CO[C@@H]4[C@H](O)C(C)=C[C@@H](C(=O)O1)[C@]34O)O2`, with 28.9 µM (active); and `Cc1c(Cl)c(=O)oc2cc(OP(=O)(OCCCl)OCCCl)ccc12`, with “inactive”. Take `CCN(CC)C(=S)[S-].CCN(CC)C(=S)[S-].[Zn+2]`: the Potency was 12.2 µM (active).

In the case of `CCCCN(CCCC)C(=S)[S-].CCCCN(CCCC)C(=S)[S-].[Zn+2]`, the Potency result was “inactive”.

As to `CC1(c2ccc(Oc3ccccc3)cc2)OC(=O)N(Nc2ccccc2)C1=O` (stereo not drawn), the Potency result was “inactive”. Still for that read-out and setting: then `CC(C)CC(C)Nc1ccc(Nc2ccccc2)cc1` (stereo not drawn), with 54 µM (active); and `CN(C)C(=S)S`, with 15.5 µM (active). Regarding `CC(C)OC(=O)C(O)(c1ccc(Cl)cc1)c1ccc(Cl)cc1`, the Potency was 49 µM (active).

On to `C[C@H]1CC[C@@H]2[C@@H](C)[C@H]3[C@H](C[C@H]4[C@@H]5CC=C6CC(O[C@@H]7O[C@H](CO)[C@H](O)[C@H](O[C@@H]8O[C@H](CO)[C@@H](O)[C@H](O)[C@H]8O)[C@H]7O[C@H]7O[C@@H](C)[C@H](O)[C@@H](O)[C@H]7O)CC[C@]6(C)[C@H]5CC[C@]34C)N2C1` (stereo partly drawn), for which the Potency was 56.7 µM (active). The same measure, in the same setting: then `COc1cc(C=O)cc2c1[C@H](COC(N)=O)[C@]1(OC(C)=O)ON2C[C@H]2[C@@H]1N2C(C)=O`, with “inactive”.

On to `COP(=O)(OC)SCn1c(=O)oc2cc(Cl)cnc21`, for which the Potency result is “inactive”.

As for `Cc1ccc(OP(=O)(Oc2ccccc2)Oc2ccccc2)cc1`, the Potency result is “inactive”. The same measure, in the same setting: then `COc1ccc(OC)c(CC(C)N)c1` (stereo not drawn), with “inactive”; and `Cc1cc(N=Nc2ccccc2C)ccc1N`, with “inactive”; and `BrC(Br)C(Br)(Br)Br`, with “inactive”. Same read-out and setting: then `CCOC(=O)OC1=C(c2cc(C)ccc2C)C(=O)NC12CCC(OC)CC2` (stereo not drawn), with “inactive”.

As for `CCCCCCCCCCCCCCCCCCn1cc[n+](C)c1`, the Potency is 48.7 µM (active). Same read-out and setting: next, `CCC(C)(C)C(=O)OC1=C(c2ccc(Cl)cc2Cl)C(=O)OC12CCCCC2`: “inactive”. Regarding `c1ccc2c(c1)[nH]c1cnccc12`, the Potency result was “inactive”. As to `CCOP(=S)(OCC)OC(Cl)C(Cl)(Cl)Cl` (stereo not drawn), the Potency entry is “inactive”. `Fc1cccc(Cl)c1CCl`: the Potency entry is “inactive”.

A further experiment can be described thus: qHTS assay to identify small molecule agonists of the endoplasmic reticulum stress response signaling pathway - cell viability counter screen (AID 1159517). Further: nearly all actives have a fitted effect of over 50% in size. Particulars: ESRE-bla HeLa viability, CellTiter-Glo luminescence, 5 h; series mostly up to 61 µM. The method, boiled down:
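CellTiter-Glo was added to wells already read for beta-lactamase FRET, and luminescence was recorded 30 min later. Cells: ESRE-bla HeLa, 1,500 per well, compound exposure 5 hr at 37 C.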
With `CC1CCC(C(C)C)C(OC(=O)c2ccccc2N)C1` (stereo not drawn), the Potency is 43 µM (active). Still for that read-out and setting: then `O=[N+]([O-])O.O=[N+]([O-])O.[Cd]`, with “inactive”. The same measure, in the same setting: next, `CN(C)C(=S)S`: “inactive”; `Cc1cc(N=Nc2ccccc2C)ccc1N`: “inactive”; `BrC(Br)C(Br)(Br)Br`: “inactive”. On the same count and under the same terms, then `c1ccc2c(c1)[nH]c1cnccc12`, with “inactive”.

A further experiment is described as follows: qHTS assay to identify small molecule antagonists of the retinoid-related orphan receptor gamma (ROR-gamma) signaling pathway - cell viability counter screen (AID 1159520; active means well fitted cell-killing curve with a large enough effect in the repeat runs; further: nearly all actives have a fitted effect of over 50% in size). The note with it: Tet-on RORgamma CHO cells viability, ATP luminescence, 16 h; series mostly up to 92.4 µM. The method, boiled down:
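Tet-on ROR gamma CHO cells (1,000/well) were plated 4 hr, given compounds in DMSO for 2 hr at 37 C, then induced with 1 uM final doxycycline for 16 hr. Viability was read as ATP by CellTiter-Glo luminescence after 30 min.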
Take `Oc1c(Br)c(Br)c(Br)c(Br)c1Br`: the Potency entry was “inactive”. Same read-out and setting: then `Oc1ccc(C(=C(Cl)Cl)c2ccc(O)cc2)cc1`, with “inactive”; and `CN(C)c1ccc(N=Nc2ccccc2)cc1`, with “inactive”; and `CCCCCCCCCCCCCN1CC(C)OC(C)C1` (stereo not drawn), with “inactive”. As to `CCc1nn(C)c(C(=O)NCc2ccc(C(C)(C)C)cc2)c1Cl`, the Potency is 21.7 µM (active). Regarding `O=c1c(C2CC(c3ccc(-c4ccc(Br)cc4)cc3)Cc3ccccc32)c(O)sc2ccccc12` (stereo not drawn), the Potency result was “inactive”. On the same count and under the same terms, next, `CCOP(=O)(NC(C)C)Oc1ccc(SC)c(C)c1` (stereo not drawn): “inactive”; `CCOCn1c(-c2ccc(Cl)cc2)c(C#N)c(Br)c1C(F)(F)F`: 9.69 µM (active). Still for that read-out and setting: then `C[C@H]1O[C@@H](O[C@H]2[C@@H](O)C[C@H](O[C@H]3[C@@H](O)C[C@H](O[C@H]4CC[C@@]5(C)[C@H](CC[C@@H]6[C@@H]5CC[C@]5(C)[C@@H](C7=CC(=O)OC7)CC[C@]65O)C4)O[C@@H]3C)O[C@@H]2C)C[C@H](O)[C@@H]1O`, with “inactive”; and `O=c1ssc(Cl)c1Cl`, with 15.4 µM (active). In the case of `CCCSP(=O)(OCC)SCCC`, the Potency entry was “inactive”. Turning to `CC(C)C1CCC(Cc2ccc(Cl)cc2)C1(O)Cn1cncn1` (stereo not drawn), the Potency is 60.5 µM (active). On the same count and under the same terms, next, `N#CC(Cl)Cl`: “inactive”. Still for that read-out and setting: next, `CC[C@H](C)[C@H]1O[C@]2(C=C[C@@H]1C)C[C@@H]1C[C@@H](C/C=C(\C)[C@@H](O[C@H]3C[C@H](OC)[C@@H](O[C@H]4C[C@H](OC)[C@@H](O)[C@H](C)O4)[C@H](C)O3)[C@@H](C)/C=C/C=C3\CO[C@@H]4[C@H](O)C(C)=C[C@@H](C(=O)O1)[C@]34O)O2`: 25.6 µM (active). On the same count and under the same terms, then `Cc1c(Cl)c(=O)oc2cc(OP(=O)(OCCCl)OCCCl)ccc12`, with “inactive”; and `CCCCN(CCCC)C(=S)[S-].CCCCN(CCCC)C(=S)[S-].[Zn+2]`, with “inactive”. Turning to `CC1(c2ccc(Oc3ccccc3)cc2)OC(=O)N(Nc2ccccc2)C1=O` (stereo not drawn), the Potency was 54.8 µM (active). Regarding `CC(C)CC(C)Nc1ccc(Nc2ccccc2)cc1` (stereo not drawn), the Potency is 67.4 µM (active). Still for that read-out and setting: next, `COc1cc(C=O)cc2c1[C@H](COC(N)=O)[C@]1(OC(C)=O)ON2C[C@H]2[C@@H]1N2C(C)=O`: “inactive”. As to `COP(=O)(OC)SCn1c(=O)oc2cc(Cl)cnc21`, the Potency entry was “inactive”. Still for that read-out and setting: then `Cc1ccc(OP(=O)(Oc2ccccc2)Oc2ccccc2)cc1`, with “inactive”; and `COc1ccc(OC)c(CC(C)N)c1` (stereo not drawn), with “inactive”. Same read-out and setting: then `CCOC(=O)OC1=C(c2cc(C)ccc2C)C(=O)NC12CCC(OC)CC2` (stereo not drawn), with “inactive”; and `CCCCCCCCCCCCCCCCCCn1cc[n+](C)c1`, with 60.8 µM (active).

The values are drawn from PubChem BioAssay (Tox21).
